CHX counter: affects cycloheximide protein synthesis inhibition readout, counter-screen; max response, %; cell reporter, cycloheximide protein synthesis inhibition counterscreen; 12% of 300,000 active; AID 2314; in the data active = max response mostly above about 13%, no sharp cut-off; inactive = mostly below about 14%; also: read at 38.3 µM for the half of the compounds with a filed dose; 0% is about no effect
Pf growth 96h: P. falciparum growth inhibition at 96 hours; P. falciparum luciferase reporter growth, 96 h; Potency, µM (highest dose often 28.7 µM), without a hit: at the highest dose activity change, negative = inhibition, most hits filed as inhibitors; 6.9% of 320,000 active; AID 504834; also: potency is read from the fitted curve at half-maximal effect; % is scaled to controls: 0 for no effect and ±100 for the full control effect
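P. falciparum expressing integrated firefly luciferase, in erythrocytes at 2% hematocrit, 0.05% parasitemia, incubated with compounds 96 h at 37 C, 5% CO2. Growth inhibition read as loss of luminescence; two-generation exposure targets delayed-death apicoplast inhibitors.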
Shiga inhibitor: Shiga toxin inhibition; Vero cells, Shiga toxin protein synthesis inhibition reporter; inhibition, % at 38.7 µM; 9.2% of 290,000 active; in the data active = inhibition mostly above about 28%, no sharp cut-off; inactive = mostly below about 43%; also: 0% is about no effect
Pf growth 48h: P. falciparum growth inhibition at 48 hours (one generation); AID 504832; 5.9% of 310,000 active; P. falciparum luciferase growth in erythrocytes, 48 h; Potency, µM (top dose mostly 28.7 µM), without a hit: at the top dose activity change, negative = inhibition, most hits filed as inhibitors; also: potency is read from the fitted curve at half-maximal effect; % is scaled to controls: 0 for no effect and ±100 for the full control effect
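Luminescence readout; reporter = integrated firefly luciferase in P. falciparum. RBC culture at 2% hematocrit, 0.1% parasitemia final, 37 C/5% CO2; decreased signal taken as growth inhibition.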
AMA1-RON2 inh: disrupts binding of P. falciparum AMA1 to RON2; AlphaScreen AMA1-biotinylated RON2 peptide binding; Potency, µM (highest dose often 58.2 µM), for the others: at the top dose activity change, negative = inhibition, usual class: inhibitors; 0.2% of 360,000 active;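 also: potency is read from the fitted curve at half-maximal effect; 0% = vehicle wells and -100% = peptide control; nearly all actives have a fitted effect of over 45% in size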
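AMA1 (3D7) with his tag at 25 nM final met compounds first, then biotinylated RON2 peptide at 25 nM; detection used donor plus acceptor beads, 10 µg/mL apiece, read by AlphaScreen after 30 min at room temperature.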
SARS PLpro yeast: SARS-CoV PLP inhibition in yeast | S. cerevisiae expressing SARS-CoV PLpro, growth rescue | Potency, µM (top dose mostly 32.9 µM), for the others: top-dose activity, positive = growth rescue, actives largely listed as activators | 0.19% of 330,000 active; calls by dose curve; also: potency is read from the fitted curve at half-maximal effect; 0% is about no effect; nearly all actives have a fitted effect of over 55% in size
* = called active by the depositor; i = inactive; ? = inconclusive; nt = no result shown. Compounds with a hit are over-represented: about 19% of the library has one in this group of screens. Unless noted, calls follow the shape of the dose curve; as a rule, active = well fitted curve in the direction sought with a large enough effect; inconclusive = small, poorly fitted or top-dose-only effect, or another doubt; inactive = no such curve, though single readings can be large; an effect the other way counts as inactive or inconclusive.

SMILES	CHX counter	Pf growth 96h	Shiga inhibitor	Pf growth 48h	AMA1-RON2 inh	SARS PLpro yeast
O=C(CC(c1ccccc1O)N1CCCCC1)N1CCCCC1 (stereo unspecified)	41*	0%	35*	62%	-6%	1%
Cc1ccc(C(=O)N[C@@H](C)CN2C3=NC[C@H](Cc4ccccc4)N3C[C@H]2Cc2ccc(O)cc2)cc1Br	-7	1.3µM*	-4	2.1µM*	-13%	4%
Cc1cc(Nc2ccc(C)c(C)c2)n2nc(C)nc2n1	-3	?	14	0.74µM*	-23%	-2%
COc1ccc(N2CC(C(=O)Nc3cc(C)ccn3)CC2=O)cc1 (stereo unspecified)	1	7%	-13	4%	3%	-2%
Cc1ccc(SCC(=O)NNC(=O)CCS(=O)(=O)c2ccccc2)cc1	nt	nt	nt	nt	36%	18%
O=C(Nc1nc2ccc(F)cc2s1)Oc1ccccc1	9	0%	34	5%	7%	-8%
CCOc1ccccc1/C=N/Nc1ccc(Cl)nn1	14	-28%	19	nt	-7%	-1%
CC(=O)c1ccc(N2CCN(C(=O)c3ccc(-c4ccccc4)cc3)CC2)cc1	-5	?	7	-15%	-2%	3%
COc1cc(C(=O)Nc2cccc(-n3cnnn3)c2)cc(Cl)c1OC	-1	?	-3	9.3µM*	0%	-2%
COc1ccc(C2=NN(CC(=O)Nc3ccccc3C)C(=O)CC2)cc1	12*	?	12	4.1µM*	13%	-3%
O=c1[nH]c(/C=C/c2cccc([N+](=O)[O-])c2)c([N+](=O)[O-])c(=O)[nH]1	1	?	2	?	-8%	9%
Cc1cccc(C)c1NC(=O)CS(=O)CC(=O)NCC1OCCc2ccccc21 (stereo unspecified)	1	-19%	-12	5%	10%	0%
O=C(c1ccc(Cl)s1)N1CCN(c2ccccc2)CC1	17*	?	28*	-17%	0%	27%
CCOC(=O)c1cnn2c1[nH]c(=O)c1ccccc12	-2	9.3µM*	-6	31%	-8%	-2%
CCC(=O)Nc1ccc2c(c1)ncn2-c1ccc(OC)cc1	46*	98%	66*	-11%	2%	8%
COc1ccc(C2c3cc(OC)c(OC)cc3CCN2C(=O)c2cccc([N+](=O)[O-])c2)cc1OC (stereo unspecified)	-5	9.3µM*	-18	?	-20%	1%
O=C(Nc1cc(Oc2ccccc2)cc([N+](=O)[O-])c1)C12CC3CC(C1)CC(n1cnc(Cl)n1)(C3)C2	10	?	16	?	-20%	0%
Cc1ccc(-n2c3c(c(=O)[nH]c2=O)C(NS(=O)(=O)c2ccc(Cl)cc2)(C(F)(F)F)C(=O)N3)cc1 (stereo unspecified)	-3	13µM*	-5	?	-5%	3%
COc1ccc(NC(=O)CCOc2ccccc2)c(OC)c1	20*	?	32	58%	-6%	3%
O=C(Nc1ccc(F)cc1)c1ccc(CSc2ccccc2)o1	21*	?	5	0%	-4%	-59%
Clc1cccc(-c2csc(Nc3cccnc3)n2)c1	12	?	3	?	3%	-3%
COc1cc(CNc2ccc(N3CCCC3)cc2)ccc1OCc1ccccc1F	64*	?	173*	?	?	-20%
CC(=O)Nc1ccc(NC(=S)NC(=O)/C=C/c2ccc(Cl)cc2)cc1	-2	5%	-5	2%	7%	1%
CCCC(=O)Nc1sc(C)c(-c2ccc(C(C)CC)cc2)c1C#N (stereo unspecified)	-5	1%	-6	6%	-1%	-14%
COc1cc(=O)[nH]c(SC(C)C(=O)Nc2ccc3ccccc3c2)n1 (stereo unspecified)	-3	15%	-1	18%	-10%	-10%
SMILES	CHX counter	Pf growth 96h	Shiga inhibitor	Pf growth 48h	AMA1-RON2 inh	SARS PLpro yeast
COc1cc(Cl)c(NS(=O)(=O)c2ccc(-c3ccc(=O)[nH]n3)o2)c(OC)c1	-8	56%	-11	18%	-9%	-5%
CC(=O)N1c2ccc(S(=O)(=O)N3CCCC3)cc2CC1C(=O)NCc1ccc(N(C)C)cc1 (stereo unspecified)	-5	6.6µM*	9	-13%	14%	3%
O=C1C2C3CCC(CC3)C2C(=O)N1c1ccccc1 (stereo unspecified)	-1	1%	-8	-18%	-8%	4%
COc1cc(C(=O)NCCCNc2ccc([N+](=O)[O-])cc2)cc(OC)c1OC	-3	?	-6	?	8%	13%
CCCC(=NCc1ccccc1)C1=C(O)C(C(=O)OC)C(C)(C)CC1=O (stereo unspecified)	2	?	-2	nt	-2%	7%
CCOC(=O)C1=CCN(S(=O)(=O)c2ccccc2C)C1c1cccc(Cl)c1 (stereo unspecified)	nt	nt	nt	nt	1%	nt

Assay outcomes: PubChem, National Center for Advancing Translational Sciences (NCATS)
